Experiment [1] deals with Paired box protein Pax-6 (Homo sapiens) (UniProt P26367). The experiment can be described thus: ATG_Pax6_CIS: Attagene CIS-FACTORIAL HepG2 Assay for human Paired Box 6 (PAX6) (AID 2282956). Conditions: HepG2 CIS-FACTORIAL PAX6 reporter transcription, RNA readout; actives raise or lower the signal. In short, it runs like this: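 After twenty-four hours of chemical exposure, transfected HepG2 cells are harvested for RNA. Cis-promoter reporter transcripts are amplified, fluorescently labelled and sized by capillary electrophoresis, with gain and loss of signal scored against DMSO.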
Chain of Paired box protein Pax-6 (Homo sapiens) (P26367 whole entry, looked up): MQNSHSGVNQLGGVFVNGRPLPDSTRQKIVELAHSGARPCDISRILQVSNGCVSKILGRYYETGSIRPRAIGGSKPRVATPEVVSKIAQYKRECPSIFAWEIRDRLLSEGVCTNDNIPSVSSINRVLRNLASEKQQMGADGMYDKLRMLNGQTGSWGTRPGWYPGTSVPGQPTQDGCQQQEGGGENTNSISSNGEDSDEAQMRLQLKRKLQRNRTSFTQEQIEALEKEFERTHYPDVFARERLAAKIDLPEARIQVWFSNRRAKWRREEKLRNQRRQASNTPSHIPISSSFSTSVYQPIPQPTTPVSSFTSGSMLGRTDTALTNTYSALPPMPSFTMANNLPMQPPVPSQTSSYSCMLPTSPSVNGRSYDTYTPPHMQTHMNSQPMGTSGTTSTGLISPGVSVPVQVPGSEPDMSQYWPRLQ

Experiment [2] is described as follows: ATG_PXRE_CIS: Attagene CIS-FACTORIAL HepG2 Assay for human Pregnane X Receptor Element (PXRE) (AID 2282957). Conditions: HepG2 Attagene CIS-FACTORIAL PXRE reporter, mRNA; actives raise or lower the signal. In short, it runs like this: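 Cells: HepG2, transiently transfected reporter units under cis promoter control. Exposure: 24 h. Detection: reporter mRNA via RT-PCR/CE fluorescence; bidirectional fitting, DMSO-referenced.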

Experiment [3] can be described thus: ATG_PPRE_CIS: Attagene CIS-FACTORIAL HepG2 Assay for human Peroxisome Proliferator-activated Response Element (PPRE) (AID 2282958). The note with it: HepG2 PPRE cis-element reporter, Attagene transcription factor profiling; actives raise or lower the signal. In short, it runs like this: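 Transcript-level reporter induction in transfected HepG2 cells after 24 h chemical exposure, quantified by fluorescence from RT-PCR products separated by capillary electrophoresis.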

Experiment [4] in a line: ATG_RORE_CIS: Attagene CIS-FACTORIAL HepG2 Assay for human RAR-related Orphan Receptor Element (RORE) (AID 2282959). The note with it: HepG2 Attagene cis-factorial RORE reporter, mRNA; actives raise or lower the signal. In short, it runs like this:
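Multiplexed reporter assay measuring mRNA induction from a cis promoter element in transiently transfected HepG2 cells after 24 h treatment. Detection via RT-PCR and capillary electrophoresis fluorescence; DMSO serves as baseline.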

A short description of experiment [5]: ATG_Sox_CIS: Attagene CIS-FACTORIAL HepG2 Assay for human SRY-box transcription factor (SOX) (AID 2282960). The note with it: HepG2 Attagene cis-factorial SOX reporter, mRNA; actives raise or lower the signal. In short, it runs like this: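 Cells were transfected with reporter constructs under cis-regulatory promoters, then exposed to chemicals for 24 h. Reporter transcripts were quantified by fluorescence after RT-PCR and capillary electrophoresis; activity was fitted in both directions against DMSO.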

Experiment [6] concerns the target Transcription factor Sp1 (Homo sapiens) (UniProt P08047). The experiment can be described thus: ATG_Sp1_CIS: Attagene CIS-FACTORIAL HepG2 Assay for human Specificity Protein 1 (Sp1) (AID 2282961). The note with it: HepG2 Sp1 cis-reporter transcription, actives raise or lower the signal. In short, it runs like this: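 Measures mRNA induction of an Sp1-linked reporter in HepG2 cells 24 h post-dosing. Multiplexed reporters read by RT-PCR and capillary electrophoresis; DMSO serves as negative control and baseline.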

Experiment [7] can be described thus: ATG_SREBP_CIS: Attagene CIS-FACTORIAL HepG2 Assay for human Sterol Regulatory Element Binding (SREBP) (AID 2282962). Conditions: HepG2 Attagene cis-factorial SREBP reporter, mRNA; actives raise or lower the signal. In short, it runs like this: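 Twenty-four hours after chemical dosing of transfected HepG2 cultures, reporter RNA was converted to cDNA, amplified, end-labelled with 6-FAM and resolved by capillary electrophoresis. Responses were fitted relative to DMSO.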

Experiment [8] in a line: ATG_TA_CIS: Attagene CIS-FACTORIAL HepG2 Assay for human TA Basal Promoter (AID 2282964). The note with it: HepG2 Attagene CIS-factorial TA basal promoter reporter; actives raise or lower the signal. In short, it runs like this:
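Background-control readout: TA basal promoter reporter mRNA, fitted in both directions relative to DMSO. Measured by RT-PCR and capillary electrophoresis 24 hours after treating HepG2 human liver cells transiently carrying multiplexed cis-regulated reporter constructs.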

Experiment [9] in a line: ATG_TCF_b_cat_CIS: Attagene CIS-FACTORIAL HepG2 Assay for human T-Cell-Factor with beta-catenin (TCF/b-cat) (AID 2282965). The note with it: HepG2 TCF/beta-catenin cis-reporter transcription, actives raise or lower the signal. In short, it runs like this:
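Cells of the HepG2 line carry transiently transfected reporter units whose promoters respond to endogenous factors. Twenty-four hours post-dosing, reporter mRNA induction is measured by fluorescent RT-PCR and capillary electrophoresis, with DMSO as baseline.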

Experiment [10] in a line: ATG_TAL_CIS: Attagene CIS-FACTORIAL HepG2 Assay for human TAL Basal Promoter (AID 2282966).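 Note: background control endpoint measuring basal TAL promoter reporter mRNA not a specific factor.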 Conditions: HepG2 Attagene cis-factorial TAL promoter reporter; actives raise or lower the signal. In short, it runs like this:
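RT-PCR plus capillary electrophoresis quantifies reporter mRNA induction in transiently transfected HepG2 cells after 24 h chemical treatment. DMSO serves as negative control and baseline for bidirectional fitting.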

Experiment [11] in a line: ATG_TGFb_CIS: Attagene CIS-FACTORIAL HepG2 Assay for human Transforming Growth Factor (TGF) (AID 2282967). Conditions: HepG2 Attagene CIS TGFb reporter, mRNA transcription; actives raise or lower the signal. In short, it runs like this:
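Endogenous TGFB1-linked transcription factor activity read as reporter mRNA via RT-PCR and capillary electrophoresis, 24 h after dosing transiently transfected HepG2 cells. Gain or loss of signal fitted relative to DMSO.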

Experiment [12] in a line: ATG_VDRE_CIS: Attagene CIS-FACTORIAL HepG2 Assay for human Vitamin D Receptor Element (VDRE) (AID 2282968). The note with it: HepG2 VDRE cis-reporter transcription, actives raise or lower the signal. In short, it runs like this: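 Cell-based multiplexed reporter format in human liver HepG2 cells, 24 h post-dose. Fluorescence from capillary electrophoresis of reporter cDNA gives the signal, with DMSO as negative control and baseline.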

Experiment [13] addresses Estrogen receptor (Homo sapiens) (UniProt P03372). The experiment can be described thus: ATG_ERa_TRANS: Attagene TRANS-FACTORIAL HepG2 Assay for human Estrogen Receptor alpha (ERa) (AID 2282970; active = hit-call score of the fitted dose curve at least 0.9, where 1 is the maximum). Conditions: HepG2 Attagene TRANS ERa GAL4 reporter, mRNA. In short, it runs like this:
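Cells: HepG2, transiently transfected. Construct: GAL4-UAS reporter units regulated by exogenous NR-Gal4 chimeras. Time: 24 h. Detection: reporter mRNA by RT-PCR, capillary electrophoresis, fluorescence. Baseline: DMSO, upward fitting.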

Experiment [14] has as its target Steroid hormone receptor ERR1 (Homo sapiens) (UniProt P11474). The experiment can be described thus: ATG_ERRa_TRANS: Attagene TRANS-FACTORIAL HepG2 Assay for human Estrogen-Related Receptor alpha (ERRa) (AID 2282971; active = hit-call score of the fitted dose curve at least 0.9, where 1 is the maximum). Conditions: HepG2 Attagene TRANS reporter, ERRa transactivation. In short, it runs like this:
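Reporter transcripts from ERRa-Gal4 chimera activity measured in transiently transfected human HepG2 cells 24 hours after dosing, using RT-PCR with 6-FAM primer extension, HpaI digestion and capillary electrophoresis; DMSO is baseline.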

The target of experiment [15] is X-box-binding protein 1 (Homo sapiens) (UniProt P17861). Description: ATG_Xbp1_CIS: Attagene CIS-FACTORIAL HepG2 Assay for human X-box Binding Protein 1 (XBP1) (AID 2282972). The note with it: HepG2 XBP1 cis-element reporter, Attagene multiplex; actives raise or lower the signal. In short, it runs like this:
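After a 24-hour chemical exposure of HepG2 cells carrying cis-regulated reporters, reporter mRNA levels are assessed. Quantification uses RT-PCR, 6-FAM labelling and capillary electrophoresis. Gain- or loss-of-signal is fitted against DMSO.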

The nature of experiment [16]: ATG_M_19_TRANS: Attagene TRANS-FACTORIAL HepG2 Assay for M19 Transcription Factor (Internal Marker) (AID 2282974; active = hit-call score of the fitted dose curve at least 0.9, where 1 is the maximum). The note with it: HepG2 Attagene TRANS-FACTORIAL M19 internal marker reporter. In short, it runs like this: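 After transfection of HepG2 with GAL4-UAS-driven reporter constructs, cells are dosed for 24 h. Total RNA is reverse-transcribed, reporter sequences PCR-amplified and labelled, then HpaI-digested and sized by capillary electrophoresis.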

Experiment [17] has as its target Signal transducer and activator of transcription 3 (Homo sapiens) (UniProt P40763). Description: ATG_STAT3_CIS: Attagene CIS-FACTORIAL HepG2 Assay for human Signal Transducer and Activator of Transcription 3 (STAT3) (AID 2282963). The note with it: HepG2, Attagene cis-factorial STAT3 reporter transcription; actives raise or lower the signal. In short, it runs like this:
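Values derive from bidirectional fits relative to DMSO of reporter mRNA levels, measured by RT-PCR with capillary electrophoresis, in HepG2 cells carrying transiently transfected cis-regulated reporter units and exposed 24 h.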

A short description of experiment [18]: ATG_GAL4_TRANS: Attagene TRANS-FACTORIAL HepG2 Assay for GAL4 (Internal Marker) (AID 2282976; active = hit-call score of the fitted dose curve at least 0.9, where 1 is the maximum). Conditions: HepG2 Attagene TRANS GAL4 internal marker reporter. In short, it runs like this: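 In transfected human HepG2 liver cells dosed 24 h, GAL4 reporter mRNA serves as a baseline marker. Detection by RT-PCR with fluorescent capillary electrophoresis, activity fitted upward relative to DMSO.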

Inconclusive results are not listed. The source made the active and inactive calls. Rule for the calls, unless noted: active = hit-call score of the fitted dose curve at least 0.9, where 1 is the maximum; inactive = score below 0.9. Peptide text beside a SMILES is read from it.

Chain of Signal transducer and activator of transcription 3 (Homo sapiens) (P40763 whole entry, looked up): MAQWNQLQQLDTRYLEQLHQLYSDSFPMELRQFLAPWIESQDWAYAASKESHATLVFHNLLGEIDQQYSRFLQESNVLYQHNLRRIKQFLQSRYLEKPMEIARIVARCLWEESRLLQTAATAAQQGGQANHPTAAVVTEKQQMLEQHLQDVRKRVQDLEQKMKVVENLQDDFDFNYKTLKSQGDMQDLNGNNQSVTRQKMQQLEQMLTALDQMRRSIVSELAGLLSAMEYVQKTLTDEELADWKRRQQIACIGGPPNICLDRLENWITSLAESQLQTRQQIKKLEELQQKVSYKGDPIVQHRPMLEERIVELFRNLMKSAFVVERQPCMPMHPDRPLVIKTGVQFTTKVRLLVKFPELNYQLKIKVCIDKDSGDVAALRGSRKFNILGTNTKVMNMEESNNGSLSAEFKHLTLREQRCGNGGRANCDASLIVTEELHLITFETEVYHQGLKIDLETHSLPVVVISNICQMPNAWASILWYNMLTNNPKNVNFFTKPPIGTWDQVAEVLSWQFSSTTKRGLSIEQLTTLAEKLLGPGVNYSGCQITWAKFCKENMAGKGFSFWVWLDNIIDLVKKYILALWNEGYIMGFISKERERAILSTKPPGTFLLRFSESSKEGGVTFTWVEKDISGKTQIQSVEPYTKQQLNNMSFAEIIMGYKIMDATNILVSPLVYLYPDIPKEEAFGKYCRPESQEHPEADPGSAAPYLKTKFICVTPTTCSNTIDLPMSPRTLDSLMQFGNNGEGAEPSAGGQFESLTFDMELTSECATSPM
Chain of Transcription factor Sp1 (Homo sapiens) (P08047 whole entry, looked up): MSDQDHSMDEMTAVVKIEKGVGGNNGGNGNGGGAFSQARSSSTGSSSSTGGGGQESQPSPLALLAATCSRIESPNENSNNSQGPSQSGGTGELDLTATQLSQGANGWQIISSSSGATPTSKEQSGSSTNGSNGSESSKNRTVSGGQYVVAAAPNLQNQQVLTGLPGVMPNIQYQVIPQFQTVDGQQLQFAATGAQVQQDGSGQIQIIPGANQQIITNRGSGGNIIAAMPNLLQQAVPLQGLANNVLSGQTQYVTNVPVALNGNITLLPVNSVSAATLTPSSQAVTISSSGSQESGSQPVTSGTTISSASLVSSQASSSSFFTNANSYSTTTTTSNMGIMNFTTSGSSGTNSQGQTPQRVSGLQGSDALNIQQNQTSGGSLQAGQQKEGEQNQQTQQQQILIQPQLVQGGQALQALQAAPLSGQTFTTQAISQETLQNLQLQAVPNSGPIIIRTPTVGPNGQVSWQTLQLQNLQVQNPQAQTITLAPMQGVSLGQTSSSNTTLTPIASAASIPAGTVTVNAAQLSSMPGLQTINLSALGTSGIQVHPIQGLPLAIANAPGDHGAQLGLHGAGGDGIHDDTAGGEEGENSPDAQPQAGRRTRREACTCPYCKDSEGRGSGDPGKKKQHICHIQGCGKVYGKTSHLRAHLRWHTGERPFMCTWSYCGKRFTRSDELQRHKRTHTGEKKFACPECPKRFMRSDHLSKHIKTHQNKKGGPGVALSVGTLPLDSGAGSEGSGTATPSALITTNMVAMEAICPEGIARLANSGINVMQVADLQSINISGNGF
Chain of Estrogen receptor (Homo sapiens) (P03372 whole entry, looked up, the tested form may be a part): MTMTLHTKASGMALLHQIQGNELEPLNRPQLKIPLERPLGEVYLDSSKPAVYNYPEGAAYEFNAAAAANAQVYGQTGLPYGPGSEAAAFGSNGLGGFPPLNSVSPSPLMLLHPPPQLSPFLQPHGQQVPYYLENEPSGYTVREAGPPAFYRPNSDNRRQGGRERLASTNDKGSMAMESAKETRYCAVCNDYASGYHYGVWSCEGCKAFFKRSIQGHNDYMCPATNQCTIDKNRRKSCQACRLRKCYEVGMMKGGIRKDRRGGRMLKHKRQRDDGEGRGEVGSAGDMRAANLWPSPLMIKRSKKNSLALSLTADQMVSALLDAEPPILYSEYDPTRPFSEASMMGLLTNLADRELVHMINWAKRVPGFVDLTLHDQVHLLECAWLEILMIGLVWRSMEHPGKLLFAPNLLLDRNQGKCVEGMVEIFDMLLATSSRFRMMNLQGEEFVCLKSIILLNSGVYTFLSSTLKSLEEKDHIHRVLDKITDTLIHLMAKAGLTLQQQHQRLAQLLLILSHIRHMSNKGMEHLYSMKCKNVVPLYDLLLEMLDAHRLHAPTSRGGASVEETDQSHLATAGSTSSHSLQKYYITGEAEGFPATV
Chain of X-box-binding protein 1 (Homo sapiens) (P17861 whole entry, looked up): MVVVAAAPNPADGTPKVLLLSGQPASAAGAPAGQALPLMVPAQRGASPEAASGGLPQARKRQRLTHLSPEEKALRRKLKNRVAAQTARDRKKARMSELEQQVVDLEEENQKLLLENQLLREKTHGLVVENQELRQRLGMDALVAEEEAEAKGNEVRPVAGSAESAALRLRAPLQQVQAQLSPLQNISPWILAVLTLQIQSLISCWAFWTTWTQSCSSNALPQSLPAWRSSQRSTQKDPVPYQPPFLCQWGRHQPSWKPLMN
Chain of Steroid hormone receptor ERR1 (Homo sapiens) (P11474 whole entry, looked up, the tested form may be a part): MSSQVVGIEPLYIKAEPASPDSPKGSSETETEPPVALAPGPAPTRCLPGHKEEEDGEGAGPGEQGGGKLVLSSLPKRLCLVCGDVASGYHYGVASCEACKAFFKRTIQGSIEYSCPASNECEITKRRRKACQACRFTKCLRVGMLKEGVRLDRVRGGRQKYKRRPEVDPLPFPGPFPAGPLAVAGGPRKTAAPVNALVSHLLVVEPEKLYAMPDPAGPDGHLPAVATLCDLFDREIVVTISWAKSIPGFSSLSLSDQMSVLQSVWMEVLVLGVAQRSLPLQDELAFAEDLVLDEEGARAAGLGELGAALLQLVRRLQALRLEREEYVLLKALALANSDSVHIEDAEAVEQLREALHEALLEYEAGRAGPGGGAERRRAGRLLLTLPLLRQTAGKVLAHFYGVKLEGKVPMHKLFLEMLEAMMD

Take `CCCCCCCCCCCCCCCCCCOS(=O)(=O)O`: the molecule was called inactive in experiment [1], in experiment [2], in [3], in experiment [4], in experiment [5] and in experiment [6]. Further, the result in [10], in [11], in experiment [13], in [14] and in [16] was inactive. Moreover, the AC50 was 52.7 µM (active) in experiment [7]; 12.4 µM (active) in experiment [8]; 17.3 µM (active) in [9]; 51.7 µM (active) in experiment [12]; 33.4 µM (active) in experiment [15].
Take `COCC(=O)O`: the call in experiment [1], in experiment [2], in [3], in experiment [4], in [5] and in experiment [6] was inactive. Besides, the molecule was called inactive in experiment [7], in experiment [17], in [8], in experiment [9], in experiment [10] and in experiment [12]. For the same molecule, the call in experiment [13], in [15] and in experiment [16] was inactive.
As to `NNS(=O)(=O)c1ccc(Oc2ccc(S(=O)(=O)NN)cc2)cc1`, the molecule was called inactive in [1], in experiment [2], in experiment [3], in experiment [6], in [7] and in [17]. For the same molecule, the result in experiment [8], in experiment [9], in experiment [10], in experiment [11], in experiment [13] and in experiment [15] was inactive. Moreover, the call in experiment [16] and in [18] was inactive.
Take `CCC(C)C(=O)OC` (centres undefined): the outcome in experiment [1], in [2], in experiment [3], in [5], in [6] and in [7] was inactive. Besides, the result in [8], in experiment [9], in experiment [10], in [12], in [14] and in experiment [15] was inactive. In experiment [16], the result was inactive.
For the molecule `C/C=C/C=C/CCCCCCCO`, the values for the AC50 in [1], in experiment [2] and in [12] were 76 µM (active), 25.5 µM (active) and 22.7 µM (active), respectively. The outcome in experiment [3], in experiment [5], in experiment [6], in experiment [7], in experiment [17] and in experiment [9] was inactive. The molecule was classed as inactive in experiment [10], in [11], in [15] and in experiment [16].
`CCN(CC)c1cccc(C)c1`: the result in experiment [1], in experiment [3], in experiment [4], in experiment [5], in experiment [6] and in experiment [7] was inactive. For the same molecule, the molecule was classed as inactive in experiment [17], in experiment [8], in [9], in [10], in experiment [12] and in experiment [13]. The call in [15], in experiment [16] and in experiment [18] was inactive. Besides, the AC50 in experiment [2] is 27.7 µM (active).
For the molecule `C=C(C)C1CC=C(C)C(OC(C)=O)C1` (centres undefined), the call in experiment [1], in experiment [2], in [3], in experiment [4], in experiment [5] and in [6] was inactive. The call in experiment [7], in experiment [17], in [9], in experiment [10], in [11] and in [13] was inactive. Moreover, the call in [15] and in experiment [16] was inactive.
For the molecule `CCc1cccc(CC)c1`, the molecule was classed as inactive in experiment [1], in experiment [2], in experiment [3], in experiment [5], in [6] and in experiment [7]. Further, the result in [17], in [8], in [9], in experiment [10], in experiment [11] and in experiment [12] was inactive. The result in experiment [13], in experiment [15] and in experiment [18] was inactive.
For `COC(=O)[C@H](Cc1ccccc1)NC(=O)[C@@H](N)CC(=O)O` (H-Asp-Phe-OMe), the molecule was classed as inactive in [1], in [2], in [3], in experiment [4], in experiment [5] and in experiment [6]. The molecule was called inactive in experiment [7], in [17], in experiment [9], in [10], in experiment [11] and in [13]. In experiment [15], the molecule was called inactive.
